Screening data from PubChem.
HUVEC tox IL1B: HUVEC cytotoxicity counter-screen, IL-1B stimulated | HUVEC cell count loss, Hoechst imaging | cell count reduction, % at 2 µM | actives 0.41% (n = 94,000);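 active means cell count reduction more than 3 SD above the screen-wide mean, cut at about 70% in these data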
IL1B NFkB inh: blocks IL-1B driven NFkB nuclear translocation in HUVEC cells. HUVEC IL-1B NFkB p65 nuclear translocation imaging. actives 0.43% (n = 94,000). inhibition, % at 2 µM;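 active means inhibition above about 30% together with a positive call from visual inspection of the well image, limit read from the data; inconclusive means inhibition above a set limit but visual check negative; inactive means inhibition not above a set limit, visual check negative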;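 further: nuclear over cytoplasmic p65 intensity ratio measured by imaging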
HUVEC tox TNFa: toxic to HUVEC cells under TNF alpha stimulation; HUVEC TNFalpha-stimulated, Hoechst cell count, imaging; cell count reduction, % at 2 µM; actives 0.17% (n = 93,000); AID 848;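 active means cell count reduction exceeding the screen mean by over 5 SD, scaled to untreated wells per plate, cut at about 78% in these data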;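 further: cells counted after 24 h of TNF alpha exposure following the 1 h pretreatment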
VCAM1 TNFa inh: reduces TNF alpha induced VCAM1 expression in HUVEC; HUVEC TNFa-induced VCAM-1 immunofluorescence, high-content imaging; inhibition, % at 2 µM; actives 0.48% (n = 95,000);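 active means inhibition above the batch mean plus 3 SD, with images confirmed as a hit by eye, cut at about 37% in these data; inconclusive means inhibition above that limit but hit not confirmed in images; inactive means inhibition not above that limit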
E-sel TNF inh: blocks E-selectin expression induced by TNF alpha; inhibition, % at 2 µM; HUVEC TNFa-induced E-selectin immunofluorescence, high content; actives 0.71% (n = 120,000);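 active means inhibition above the batch mean plus 3 SD, and confirmed as a hit on visual image review, cut at about 43% in these data; inconclusive means passes the inhibition cutoff but fails visual image review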
NFkB transloc pot: enhances IL-1B driven NFkB nuclear translocation | HUVEC IL-1B NFkB p65 nuclear translocation imaging | activation, % at 2 µM | actives 0.3% (n = 94,000) | AID 819;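 active means activation above 40%, about the mean plus 3 SD, also judged a hit on visual image review; inconclusive means activation above 40% but not a hit on visual review; inactive means activation not above 40% and no visual hit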;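 further: percent activation is computed from the nuclear over cytoplasmic p65 intensity ratio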
Of the large screens only hits and unclear results are named; the others gave an inactive call. The list is not random: actives were taken first. Their share in the collection is about 1.8%.

Cc1cccc(NCN2C(=O)c3ccccc3C2=O)c1	none
CCC(CC)n1[nH]c(=O)c2c(C)cc(C)nc21	HUVEC tox TNFa 81
O=C(Cn1cccc1C(=O)c1ccccc1)NCCN1CCOCC1	VCAM1 TNFa inh 82.0
CN1C(=O)N(S(=O)(=O)c2ccc(F)c(F)c2F)C(=O)C1(C)C	none
CCCCc1ccc(-c2ccc(Br)cc2)nc1	none
Cc1ccc2nc(-c3ccccn3)cc(C(=O)NC3CCN(C)CC3)c2c1	none
Cc1ccc(N(CN2CCCC2=O)C(=O)c2ccc(OC(C)C)cc2)cc1	HUVEC tox TNFa 79.4
COC(=O)c1cc(NCc2ccc3c(c2)OCO3)ccc1N1CCOCC1	none (no result: E-sel TNF inh)
COc1ccccc1OCC(=O)NCC1CCCCC1	HUVEC tox IL1B 93.5, IL1B NFkB inh 95.7
O=C1CC(C(=O)Nc2cccc3ccccc23)C2(CCCC2)O1 (centres undefined)	none
COc1ccc2c(CC(=O)OCC(=O)NC(=O)c3cccn3C)coc2c1	none (no result: HUVEC tox IL1B, IL1B NFkB inh, NFkB transloc pot)
O=C(NNC(=O)c1sccc1-n1cccc1)Nc1ccc(F)cc1	none (no result: HUVEC tox IL1B, IL1B NFkB inh, HUVEC tox TNFa, VCAM1 TNFa inh, NFkB transloc pot)
Oc1ccccc1N1CCN(CC(O)COCc2ccccc2Cl)CC1 (centres undefined)	none (no result: HUVEC tox IL1B, IL1B NFkB inh, HUVEC tox TNFa, VCAM1 TNFa inh, NFkB transloc pot)
CCN(CCC(=O)Nc1ccc(Br)c(C)c1)Cc1ccccc1	IL1B NFkB inh 50.0
COc1cccc(/C=N/Nc2nc(Nc3ccccc3)nc(-n3nc(C)cc3C)n2)c1O	VCAM1 TNFa inh 86.7
Cc1cccc(/C=C2\CS/C(=C\c3cccc(C)c3)C2=O)c1	IL1B NFkB inh 54.3
CCN(CC)S(=O)(=O)c1ccc(NC(=O)C(OC)c2ccccc2)cc1 (centres undefined)	HUVEC tox IL1B 89.5, IL1B NFkB inh 97.7
c1ccc(Cc2nnc3sc(-c4cccnc4)nn23)cc1	HUVEC tox IL1B 91.3
CCC(=O)c1ccc(N2CCOCC2)c(F)c1	E-sel TNF inh 56.5
Cc1cc(=O)[nH]c(SCC(=O)NCc2ccco2)n1	E-sel TNF inh 100.0
Cc1ccc(NC(=O)C2=C(c3ccccc3)S(=O)(=O)CCS2(=O)=O)cc1	E-sel TNF inh 78.7 (no result: HUVEC tox IL1B, IL1B NFkB inh, HUVEC tox TNFa, VCAM1 TNFa inh, NFkB transloc pot)
O=C(CSc1ncnc2c1oc1ccccc12)N1CCN(c2ccccc2)CC1	none
O=S(=O)(Nc1ccccn1)c1ccc(Cl)c2ccccc12	E-sel TNF inh 82.2 (no result: HUVEC tox IL1B, IL1B NFkB inh, HUVEC tox TNFa, VCAM1 TNFa inh, NFkB transloc pot)
CC(C)(C)NS(=O)(=O)c1cnc(Cl)c(Cl)c1	none
O=C(Nc1ccc(F)cc1)c1cccc2c1C(=O)N(Cc1ccccn1)C2	HUVEC tox IL1B 94.4
COc1ccccc1NC(=O)c1ccc(S(=O)(=O)N2CCCC2)cc1	E-sel TNF inh 99.5
COC(=O)c1cccc(NC(=O)c2ccc(S(=O)(=O)N3CCN(C)CC3)cc2)c1	none
CSc1ccc(-c2cc(=O)c3ccccc3o2)cc1	none
CCOC(=O)N1CCC(N2C(=O)c3ccccc3C2Nc2cc(C(=O)OC)cc(C(=O)OC)c2)CC1 (centres undefined)	NFkB transloc pot 41.6
CSCCOC(=O)C1=C(C)Nc2ccc(C)cc2S1	IL1B NFkB inh 58
S=C(Nc1ccc(N2CCOCC2)cc1)Nc1ccc2nc(-c3ccco3)c(-c3ccco3)nc2c1	IL1B NFkB inh 45
Cc1ccc(C)c(NC2=NC3(CCCCC3)N=C(N)N2)c1	none (no result: HUVEC tox TNFa)
CCCCSc1nnc([C@@H](NC(=O)OC(C)(C)C)C(C)C)o1	none
O=C(OC1CCN(c2ncc(C(F)(F)F)cc2Cl)CC1)c1cccc(C(F)(F)F)c1	none
COc1ccc(S(=O)(=O)Nc2ccc3c(c2)COC3=O)cc1OC	none
Cc1ccc(-c2ccc(=O)[nH]n2)cc1	HUVEC tox IL1B 82.3, IL1B NFkB inh 98.5
Cc1ccc(S(=O)(=O)N(c2nc(NC(C)C)nc(NC(C)C)n2)n2cnnc2)cc1	none (no result: HUVEC tox IL1B, IL1B NFkB inh, HUVEC tox TNFa, VCAM1 TNFa inh, NFkB transloc pot)
CC(=O)Oc1cc2oc(=O)c3c(c2cc1Cl)CCC3	none (no result: E-sel TNF inh)
C/C(=N\Nc1nc(Cl)c(Cl)cc1Cl)c1ccc(S(=O)(=O)NCc2ccco2)cc1	none (no result: HUVEC tox IL1B, IL1B NFkB inh, HUVEC tox TNFa, VCAM1 TNFa inh, NFkB transloc pot)
COc1cc2c(cc1OC)C(c1cc3cc(OC)c(OC)cc3[nH]c1=O)N(C(=O)C1CC1)CC2 (centres undefined)	NFkB transloc pot 45
CC(NC(=O)Cc1ccc(F)cc1)C(c1cccs1)N1CCN(C)CC1 (centres undefined)	none
C=CCN(CC=C)CC(=O)Nc1ccc(S(N)(=O)=O)cc1	IL1B NFkB inh 42.2
Cc1ccccc1NC(=S)NC(NC(=O)c1ccccc1C)C(Cl)(Cl)Cl (centres undefined)	IL1B NFkB inh inconclusive
COc1ccc(SCc2noc(C(=O)NC(C)C)c2C(=O)O)cc1	none
Cc1ccccc1NC(=O)c1ccc(CSc2ncccn2)cc1	E-sel TNF inh 60.8
COc1cc(S(=O)(=O)N2CCCCC2)ccc1NC(=O)c1ccc(F)cc1	none
O=C1CCSc2cccc3cccc(c23)N1	HUVEC tox TNFa 84, VCAM1 TNFa inh 90 (no result: E-sel TNF inh)
CCOC(=O)CCc1c(C)c2ccc(OCc3cc([N+](=O)[O-])ccc3OC)cc2oc1=O	none
CCOC(=O)C1CCN(C(=O)c2oc3ccc(S(=O)(=O)N4CC(C)CC(C)C4)cc3c2C)CC1 (centres undefined)	none
Cc1ccc(S(=O)(=O)NCCN2CCOCC2)cc1	IL1B NFkB inh 31
C=CCC(NCc1ccco1)c1ccc(OC)c(OC)c1 (centres undefined)	none
O=C(O)c1cc(NCc2ccc3c(c2)OCO3)ccc1N1CCOCC1	IL1B NFkB inh 54.5
COC(=O)c1cc(S(=O)(=O)N2CCOCC2)c(N2CCOCC2)cc1N1CCOCC1	E-sel TNF inh 56.1 (no result: HUVEC tox IL1B, IL1B NFkB inh, HUVEC tox TNFa, VCAM1 TNFa inh, NFkB transloc pot)
CCOc1ccccc1/C=N/Nc1ccccc1[N+](=O)[O-]	VCAM1 TNFa inh 59
CCOC(=O)NCc1ccc(S(=O)(=O)Nc2c(C)cccc2C)cc1	none
COCC(C)N=C1NN=C(c2c[nH]c3ccccc23)CS1 (centres undefined)	none (no result: HUVEC tox IL1B, IL1B NFkB inh, HUVEC tox TNFa, VCAM1 TNFa inh, NFkB transloc pot)
Cc1nnc(SCC(=O)NCc2ccco2)[nH]c1=O	none (no result: E-sel TNF inh)
Cc1nnc(SCc2ccccc2C#N)n1-c1ccccc1	HUVEC tox IL1B 82
O=c1[nH]c2ccc(Cl)cc2c(-c2ccccc2)c1CN1CCOCC1	NFkB transloc pot 113 (no result: E-sel TNF inh)
O=C(NC(=S)Nc1cc(C(F)(F)F)ccc1Cl)c1ccccc1	IL1B NFkB inh 78.9
Cc1cc(C)c2c(n1)sc1c(N3CCOCC3)ncnc12	VCAM1 TNFa inh 60.8
Cc1nc2cc(F)ccc2n1C1CCN(S(=O)(=O)c2ccccc2)CC1	none
